# In article PMC7862700, “An all-to-all approach to the identification of sequence-specific readers for epigenetic DNA modifications on cytosine”:
# How the values were obtained:
# Test in all cases: DAPPL (digital affinity profiling via proximity ligation, sequencing); 10 mM Tris-HCl pH 7.5, 50 mM NaCl, 1 mM DTT, 4% glycerol, room temperature, 30 min; GST-TFs on glutathione beads, 16-mer random dsDNA library, 0.1% formaldehyde crosslink after washing; high values mean tight binding
# FLI1 = biological target: T1, FLI1 (Homo sapiens, UniProt Q01543 1-452); details: protein: recombinant; tags: N-terminal GST; dsDNA, one strand shown
# T1 sequence: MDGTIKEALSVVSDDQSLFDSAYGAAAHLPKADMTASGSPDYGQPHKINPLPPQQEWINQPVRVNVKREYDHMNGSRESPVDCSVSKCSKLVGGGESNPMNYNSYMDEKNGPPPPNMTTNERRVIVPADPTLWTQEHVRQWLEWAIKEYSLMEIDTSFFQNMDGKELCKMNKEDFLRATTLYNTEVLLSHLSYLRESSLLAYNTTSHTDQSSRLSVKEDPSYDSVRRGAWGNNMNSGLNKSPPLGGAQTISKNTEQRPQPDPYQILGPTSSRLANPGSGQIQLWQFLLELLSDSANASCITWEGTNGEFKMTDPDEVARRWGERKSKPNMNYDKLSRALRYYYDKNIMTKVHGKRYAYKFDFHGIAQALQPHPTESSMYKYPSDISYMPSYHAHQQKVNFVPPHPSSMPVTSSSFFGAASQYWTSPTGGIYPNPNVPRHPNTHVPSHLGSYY
# How it was run: (§1)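 A tag-only sample was pooled with DNA-barcoded human transcription factors that had been expressed in yeast as GST fusions and captured on glutathione beads. The pools were incubated for 30 min at room temperature with 200 nmole of a random double-stranded 16-mer DNA library in Tris/NaCl/DTT/glycerol buffer, then washed, crosslinked with 0.1% formaldehyde, proximity-ligated (BsaI/T4 ligase, 1 h, 37 °C), PCR-amplified and sequenced on an Illumina NextSeq500. Binding signal is each hexamer's read frequency for a factor divided by its frequency for the tag-only sample.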
# ELK1 = biological target: T2, ELK1 (Homo sapiens, UniProt P19419 1-428); details: protein: recombinant; tags: N-terminal GST; dsDNA, one strand shown
# T2 sequence: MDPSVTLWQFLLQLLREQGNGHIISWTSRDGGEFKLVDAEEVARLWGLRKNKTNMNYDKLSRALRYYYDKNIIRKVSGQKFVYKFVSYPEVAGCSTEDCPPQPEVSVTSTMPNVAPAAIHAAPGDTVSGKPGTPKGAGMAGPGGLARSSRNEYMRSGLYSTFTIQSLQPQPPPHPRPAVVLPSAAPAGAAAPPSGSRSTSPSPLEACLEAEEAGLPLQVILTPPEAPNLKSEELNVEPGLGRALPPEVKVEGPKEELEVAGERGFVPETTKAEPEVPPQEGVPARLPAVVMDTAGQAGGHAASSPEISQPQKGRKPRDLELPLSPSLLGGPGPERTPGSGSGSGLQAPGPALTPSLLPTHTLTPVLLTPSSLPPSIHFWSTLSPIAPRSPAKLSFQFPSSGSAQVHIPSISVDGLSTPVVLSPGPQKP
# How it was run: as §1
# GABPA = biological target: T3, GABPA (Homo sapiens, UniProt Q06546 1-454); details: protein: recombinant; tags: N-terminal GST; dsDNA, one strand shown
# T3 sequence: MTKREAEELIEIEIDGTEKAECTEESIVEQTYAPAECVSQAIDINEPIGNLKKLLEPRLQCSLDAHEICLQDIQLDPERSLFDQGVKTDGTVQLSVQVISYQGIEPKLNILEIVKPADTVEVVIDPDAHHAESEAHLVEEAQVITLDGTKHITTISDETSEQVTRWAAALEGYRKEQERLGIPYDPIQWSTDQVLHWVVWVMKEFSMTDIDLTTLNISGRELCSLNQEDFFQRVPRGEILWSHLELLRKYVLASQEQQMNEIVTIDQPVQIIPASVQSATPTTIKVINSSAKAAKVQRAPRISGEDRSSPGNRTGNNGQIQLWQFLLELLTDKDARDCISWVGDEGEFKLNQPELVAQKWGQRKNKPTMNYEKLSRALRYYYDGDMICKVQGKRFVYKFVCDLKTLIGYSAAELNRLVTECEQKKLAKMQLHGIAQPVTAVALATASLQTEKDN
# How it was run: as §1
# ERG = biological target: T4, ERG (Homo sapiens, UniProt P11308 1-479); details: protein: recombinant; tags: N-terminal GST; dsDNA, one strand shown
# T4 sequence: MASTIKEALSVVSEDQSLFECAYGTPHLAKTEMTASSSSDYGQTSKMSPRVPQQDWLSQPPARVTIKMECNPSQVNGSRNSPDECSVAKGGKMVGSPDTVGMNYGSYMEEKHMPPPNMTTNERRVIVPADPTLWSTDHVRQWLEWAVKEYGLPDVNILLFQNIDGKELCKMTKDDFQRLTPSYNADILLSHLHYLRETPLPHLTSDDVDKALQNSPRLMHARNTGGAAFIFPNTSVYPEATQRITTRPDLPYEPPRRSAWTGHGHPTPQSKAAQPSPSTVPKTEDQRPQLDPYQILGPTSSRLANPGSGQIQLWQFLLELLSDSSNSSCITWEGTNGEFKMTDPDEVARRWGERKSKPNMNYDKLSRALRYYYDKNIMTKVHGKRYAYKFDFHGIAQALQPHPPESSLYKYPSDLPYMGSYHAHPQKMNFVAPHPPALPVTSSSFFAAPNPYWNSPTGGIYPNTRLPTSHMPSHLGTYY
# How it was run: as §1
# ELF1 = ELF1 (Homo sapiens, UniProt P32519 1-619); details: protein: recombinant; tags: N-terminal GST; dsDNA, one strand shown
# Sequence of ELF1 (P32519 whole entry): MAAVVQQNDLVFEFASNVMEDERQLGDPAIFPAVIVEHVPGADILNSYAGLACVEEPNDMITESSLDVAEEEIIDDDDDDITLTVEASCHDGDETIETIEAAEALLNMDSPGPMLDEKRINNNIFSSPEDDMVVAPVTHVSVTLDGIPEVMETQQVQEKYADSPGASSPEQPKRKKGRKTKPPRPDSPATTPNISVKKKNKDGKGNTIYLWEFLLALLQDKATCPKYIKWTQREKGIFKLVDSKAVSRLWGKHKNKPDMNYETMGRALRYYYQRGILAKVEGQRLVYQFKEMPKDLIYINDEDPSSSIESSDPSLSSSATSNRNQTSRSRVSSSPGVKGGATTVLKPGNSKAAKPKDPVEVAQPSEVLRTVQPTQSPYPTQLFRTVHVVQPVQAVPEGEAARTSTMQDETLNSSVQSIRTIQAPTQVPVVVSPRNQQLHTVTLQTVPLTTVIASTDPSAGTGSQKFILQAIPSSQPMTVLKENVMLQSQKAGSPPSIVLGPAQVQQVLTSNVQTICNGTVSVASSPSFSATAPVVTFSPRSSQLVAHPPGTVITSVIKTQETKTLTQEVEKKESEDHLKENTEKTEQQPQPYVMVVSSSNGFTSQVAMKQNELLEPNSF
# How it was run: as §1
# EHF = biological target: T5, EHF (Homo sapiens, UniProt Q9NZC4 1-300); details: protein: recombinant; tags: N-terminal GST; dsDNA, one strand shown
# T5 sequence: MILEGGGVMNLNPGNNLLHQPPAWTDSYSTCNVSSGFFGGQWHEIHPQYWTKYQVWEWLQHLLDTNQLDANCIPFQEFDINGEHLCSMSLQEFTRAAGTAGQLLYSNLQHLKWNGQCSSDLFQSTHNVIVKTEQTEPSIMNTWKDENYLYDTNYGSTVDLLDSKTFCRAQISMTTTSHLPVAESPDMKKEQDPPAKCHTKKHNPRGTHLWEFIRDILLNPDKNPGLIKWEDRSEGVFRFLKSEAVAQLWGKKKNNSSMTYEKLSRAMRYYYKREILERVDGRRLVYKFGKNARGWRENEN
# How it was run: as §1
# SPI1 = SPI1 (Homo sapiens, UniProt P17947 1-270); details: protein: recombinant; tags: N-terminal GST; dsDNA, one strand shown
# How it was run: as §1
# SPIB = SPIB (Homo sapiens, UniProt Q01892 1-262); details: protein: recombinant; tags: N-terminal GST; dsDNA, one strand shown
# Sequence of SPIB (Q01892 whole entry): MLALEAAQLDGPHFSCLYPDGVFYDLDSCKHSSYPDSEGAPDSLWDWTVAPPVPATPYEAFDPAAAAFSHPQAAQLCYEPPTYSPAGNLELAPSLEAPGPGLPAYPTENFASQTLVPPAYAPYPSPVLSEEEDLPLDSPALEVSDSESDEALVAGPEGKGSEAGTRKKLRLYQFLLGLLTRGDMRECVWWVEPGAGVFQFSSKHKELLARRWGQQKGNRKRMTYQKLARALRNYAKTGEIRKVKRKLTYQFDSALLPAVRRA
# How it was run: as §1
# ELK3 = biological target: T6, ELK3 (Homo sapiens, UniProt P41970 1-407); details: protein: recombinant; tags: N-terminal GST; dsDNA, one strand shown
# T6 sequence: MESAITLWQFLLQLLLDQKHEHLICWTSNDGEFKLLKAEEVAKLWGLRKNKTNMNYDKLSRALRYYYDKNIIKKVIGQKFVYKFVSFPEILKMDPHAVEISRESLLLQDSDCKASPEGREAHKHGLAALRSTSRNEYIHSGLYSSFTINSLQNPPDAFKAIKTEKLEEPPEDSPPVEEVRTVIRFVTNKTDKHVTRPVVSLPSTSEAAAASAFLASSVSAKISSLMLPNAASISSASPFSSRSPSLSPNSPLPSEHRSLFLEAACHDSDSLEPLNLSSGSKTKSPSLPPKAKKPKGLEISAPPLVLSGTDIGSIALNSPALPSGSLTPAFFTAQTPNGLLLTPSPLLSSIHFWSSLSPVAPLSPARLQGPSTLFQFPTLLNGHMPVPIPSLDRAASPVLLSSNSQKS
# How it was run: as §1
# FEV = biological target: T7, FEV (Homo sapiens, UniProt Q99581 1-238); details: protein: recombinant; tags: N-terminal GST; dsDNA, one strand shown
# T7 sequence: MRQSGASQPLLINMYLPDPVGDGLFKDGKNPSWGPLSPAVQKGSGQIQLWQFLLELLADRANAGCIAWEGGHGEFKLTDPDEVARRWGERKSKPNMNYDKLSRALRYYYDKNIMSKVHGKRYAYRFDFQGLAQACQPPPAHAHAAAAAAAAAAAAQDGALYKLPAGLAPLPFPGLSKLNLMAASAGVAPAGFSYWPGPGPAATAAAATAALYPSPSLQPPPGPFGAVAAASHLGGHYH
# How it was run: as §1
# ETV5 = ETV5 (Homo sapiens, UniProt P41161 1-510); details: protein: recombinant; tags: N-terminal GST; dsDNA, one strand shown
# Sequence of ETV5 (P41161 whole entry): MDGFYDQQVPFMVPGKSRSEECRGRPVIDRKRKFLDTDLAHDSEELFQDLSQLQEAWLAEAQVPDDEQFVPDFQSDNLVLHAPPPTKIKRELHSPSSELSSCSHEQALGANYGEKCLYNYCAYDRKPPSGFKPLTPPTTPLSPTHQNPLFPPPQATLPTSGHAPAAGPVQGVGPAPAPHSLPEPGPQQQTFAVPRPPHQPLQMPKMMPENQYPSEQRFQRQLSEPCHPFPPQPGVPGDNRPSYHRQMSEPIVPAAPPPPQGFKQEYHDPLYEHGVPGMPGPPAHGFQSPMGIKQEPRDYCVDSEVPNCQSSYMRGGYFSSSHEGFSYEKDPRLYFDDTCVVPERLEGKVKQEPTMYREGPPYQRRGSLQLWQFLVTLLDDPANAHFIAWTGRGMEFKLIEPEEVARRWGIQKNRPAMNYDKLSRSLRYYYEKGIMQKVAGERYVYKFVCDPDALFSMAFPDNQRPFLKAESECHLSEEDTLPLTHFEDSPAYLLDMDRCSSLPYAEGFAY
# How it was run: as §1
# HSF1 = HSF1 (Homo sapiens, UniProt Q00613 1-529); details: protein: recombinant; tags: N-terminal GST; chain copies: 3; dsDNA, one strand shown
# Sequence of HSF1 (Q00613 whole entry): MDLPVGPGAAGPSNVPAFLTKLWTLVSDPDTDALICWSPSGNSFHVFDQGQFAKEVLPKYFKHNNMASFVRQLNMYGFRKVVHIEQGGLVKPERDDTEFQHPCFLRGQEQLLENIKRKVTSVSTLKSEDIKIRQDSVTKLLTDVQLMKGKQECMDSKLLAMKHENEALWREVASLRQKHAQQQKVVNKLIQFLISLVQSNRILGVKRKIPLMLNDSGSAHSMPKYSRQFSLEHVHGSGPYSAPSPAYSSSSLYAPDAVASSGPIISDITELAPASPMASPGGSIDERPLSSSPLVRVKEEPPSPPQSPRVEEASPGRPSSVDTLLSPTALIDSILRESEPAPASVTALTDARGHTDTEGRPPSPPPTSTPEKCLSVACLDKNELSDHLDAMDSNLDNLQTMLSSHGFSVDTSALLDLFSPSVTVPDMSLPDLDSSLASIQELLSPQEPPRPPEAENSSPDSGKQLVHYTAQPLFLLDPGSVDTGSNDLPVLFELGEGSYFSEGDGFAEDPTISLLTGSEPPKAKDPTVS
# How it was run: as §1
# SPIC = biological target: T8, SPIC (Homo sapiens, UniProt Q8N5J4 1-248); details: protein: recombinant; tags: N-terminal GST; dsDNA, one strand shown
# T8 sequence: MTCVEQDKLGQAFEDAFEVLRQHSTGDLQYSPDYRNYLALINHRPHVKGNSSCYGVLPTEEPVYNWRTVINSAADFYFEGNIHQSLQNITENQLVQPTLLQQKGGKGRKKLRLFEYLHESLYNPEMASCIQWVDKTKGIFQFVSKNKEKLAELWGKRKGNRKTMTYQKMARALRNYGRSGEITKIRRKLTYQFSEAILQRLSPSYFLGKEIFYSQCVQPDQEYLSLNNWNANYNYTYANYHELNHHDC
# How it was run: as §1
# ELF4 = ELF4 (Homo sapiens, UniProt Q99607 1-663); details: protein: recombinant; tags: N-terminal GST; dsDNA, one strand shown
# Sequence of ELF4 (Q99607 whole entry): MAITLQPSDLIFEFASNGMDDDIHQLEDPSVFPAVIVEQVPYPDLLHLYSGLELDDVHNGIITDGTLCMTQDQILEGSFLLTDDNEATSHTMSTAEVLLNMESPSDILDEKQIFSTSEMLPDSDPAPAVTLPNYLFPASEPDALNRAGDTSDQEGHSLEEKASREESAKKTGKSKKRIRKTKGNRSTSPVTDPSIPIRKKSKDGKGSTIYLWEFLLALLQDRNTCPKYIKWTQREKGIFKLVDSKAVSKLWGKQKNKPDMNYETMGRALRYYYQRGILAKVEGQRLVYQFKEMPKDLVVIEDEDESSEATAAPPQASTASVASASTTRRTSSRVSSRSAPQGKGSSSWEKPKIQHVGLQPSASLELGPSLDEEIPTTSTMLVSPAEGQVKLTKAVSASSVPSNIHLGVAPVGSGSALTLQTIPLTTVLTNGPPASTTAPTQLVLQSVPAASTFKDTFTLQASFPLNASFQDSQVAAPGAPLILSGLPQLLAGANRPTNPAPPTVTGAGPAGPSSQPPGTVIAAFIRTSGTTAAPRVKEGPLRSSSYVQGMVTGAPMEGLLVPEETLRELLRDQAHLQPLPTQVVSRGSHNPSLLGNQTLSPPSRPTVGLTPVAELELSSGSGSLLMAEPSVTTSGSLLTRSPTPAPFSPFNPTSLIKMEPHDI
# How it was run: as §1
# ELK4 = biological target: T9, ELK4 (Homo sapiens, UniProt P28324-2 1-405); details: protein: recombinant; tags: N-terminal GST; dsDNA, one strand shown
# T9 sequence: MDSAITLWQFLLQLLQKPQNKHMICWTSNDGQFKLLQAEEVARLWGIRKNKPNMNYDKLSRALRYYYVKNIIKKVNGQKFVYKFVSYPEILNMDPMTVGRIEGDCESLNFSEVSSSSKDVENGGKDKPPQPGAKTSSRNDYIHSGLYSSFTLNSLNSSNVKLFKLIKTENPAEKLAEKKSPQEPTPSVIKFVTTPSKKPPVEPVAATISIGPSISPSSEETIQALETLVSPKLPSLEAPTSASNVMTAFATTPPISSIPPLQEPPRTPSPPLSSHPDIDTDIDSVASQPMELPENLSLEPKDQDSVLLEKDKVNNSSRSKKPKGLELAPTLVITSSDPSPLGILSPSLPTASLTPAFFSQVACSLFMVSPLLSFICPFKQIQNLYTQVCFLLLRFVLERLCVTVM
# How it was run: as §1
# ETV2 = biological target: T10, ETV2 (Homo sapiens, UniProt O00321 1-342); details: protein: recombinant; tags: N-terminal GST; dsDNA, one strand shown
# T10 sequence: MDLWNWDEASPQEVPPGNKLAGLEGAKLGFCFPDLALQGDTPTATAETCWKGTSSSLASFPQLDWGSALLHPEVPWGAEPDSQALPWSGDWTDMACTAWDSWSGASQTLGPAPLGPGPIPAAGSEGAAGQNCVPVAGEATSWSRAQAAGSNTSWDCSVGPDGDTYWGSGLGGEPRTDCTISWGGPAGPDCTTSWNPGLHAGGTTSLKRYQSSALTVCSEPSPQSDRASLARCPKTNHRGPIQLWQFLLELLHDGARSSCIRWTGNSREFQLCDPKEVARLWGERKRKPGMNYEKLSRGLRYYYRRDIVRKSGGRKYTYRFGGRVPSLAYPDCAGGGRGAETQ
# How it was run: as §1
# ELF3 = biological target: T11, ELF3 (Homo sapiens, UniProt P78545 1-371); details: protein: recombinant; tags: N-terminal GST; dsDNA, one strand shown
# T11 sequence: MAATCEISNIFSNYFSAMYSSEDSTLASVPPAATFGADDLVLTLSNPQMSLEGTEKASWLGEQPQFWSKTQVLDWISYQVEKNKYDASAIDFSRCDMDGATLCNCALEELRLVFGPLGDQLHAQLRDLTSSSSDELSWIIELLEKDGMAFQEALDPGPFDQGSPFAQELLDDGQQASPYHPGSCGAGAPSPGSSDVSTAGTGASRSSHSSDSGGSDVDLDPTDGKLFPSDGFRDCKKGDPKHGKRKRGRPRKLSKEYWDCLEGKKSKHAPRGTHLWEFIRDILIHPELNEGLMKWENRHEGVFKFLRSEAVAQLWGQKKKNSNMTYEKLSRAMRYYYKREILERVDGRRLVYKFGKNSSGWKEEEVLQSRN
# How it was run: as §1
# CRX = CRX (Homo sapiens, UniProt O43186 1-299); details: protein: recombinant; tags: N-terminal GST; dsDNA, one strand shown
# Sequence of CRX (O43186 whole entry): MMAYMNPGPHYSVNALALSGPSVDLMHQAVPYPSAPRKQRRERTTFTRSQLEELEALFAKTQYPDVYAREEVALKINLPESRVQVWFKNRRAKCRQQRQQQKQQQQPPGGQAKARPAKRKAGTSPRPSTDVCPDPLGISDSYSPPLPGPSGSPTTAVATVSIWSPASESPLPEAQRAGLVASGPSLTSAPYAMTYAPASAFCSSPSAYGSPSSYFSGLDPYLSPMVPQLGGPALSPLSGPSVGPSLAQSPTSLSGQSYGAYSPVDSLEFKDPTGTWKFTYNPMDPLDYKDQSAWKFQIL
# How it was run: as §1
# ETV1 = ETV1 (Homo sapiens, UniProt P50549 1-477); details: protein: recombinant; tags: N-terminal GST; dsDNA, one strand shown
# Sequence of ETV1 (P50549 whole entry): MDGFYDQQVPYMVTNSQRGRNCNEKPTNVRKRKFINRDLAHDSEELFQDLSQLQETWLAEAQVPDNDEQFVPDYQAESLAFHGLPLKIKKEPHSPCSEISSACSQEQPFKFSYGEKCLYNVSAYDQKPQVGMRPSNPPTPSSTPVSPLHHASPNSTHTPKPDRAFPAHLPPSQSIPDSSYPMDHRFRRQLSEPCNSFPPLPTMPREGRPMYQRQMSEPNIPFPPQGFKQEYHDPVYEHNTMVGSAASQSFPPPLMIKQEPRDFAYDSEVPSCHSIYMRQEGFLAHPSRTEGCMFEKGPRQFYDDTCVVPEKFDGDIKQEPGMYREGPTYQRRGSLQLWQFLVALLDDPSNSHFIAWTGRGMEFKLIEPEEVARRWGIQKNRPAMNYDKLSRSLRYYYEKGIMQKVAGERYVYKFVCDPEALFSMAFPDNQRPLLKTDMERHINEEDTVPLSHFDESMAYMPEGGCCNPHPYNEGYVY
# How it was run: as §1
sequence,measurement,setting,value
TTATCT,binding signal,FLI1,"1.37 fold enrichment (6-mer frequency, TF over GST control)"
same,binding signal,ELK1,"1.2 fold enrichment (6-mer frequency, TF over GST control)"
same,binding signal,GABPA,"1.41 fold enrichment (6-mer frequency, TF over GST control)"
same,binding signal,ERG,"1.15 fold enrichment (6-mer frequency, TF over GST control)"
same,binding signal,ELF1,"1.31 fold enrichment (6-mer frequency, TF over GST control)"
same,binding signal,EHF,"1.3 fold enrichment (6-mer frequency, TF over GST control)"
same,binding signal,SPI1,"1.31 fold enrichment (6-mer frequency, TF over GST control)"
same,binding signal,SPIB,"1.34 fold enrichment (6-mer frequency, TF over GST control)"
same,binding signal,ELK3,"1.36 fold enrichment (6-mer frequency, TF over GST control)"
same,binding signal,FEV,"1.24 fold enrichment (6-mer frequency, TF over GST control)"
same,binding signal,ETV5,"1.27 fold enrichment (6-mer frequency, TF over GST control)"
same,binding signal,HSF1,"2.24 fold enrichment (6-mer frequency, TF over GST control)"
same,binding signal,SPIC,"1.25 fold enrichment (6-mer frequency, TF over GST control)"
same,binding signal,ELF4,"1.25 fold enrichment (6-mer frequency, TF over GST control)"
same,binding signal,ELK4,"1.45 fold enrichment (6-mer frequency, TF over GST control)"
same,binding signal,ETV2,"1.2 fold enrichment (6-mer frequency, TF over GST control)"
same,binding signal,ELF3,"1.13 fold enrichment (6-mer frequency, TF over GST control)"
same,binding signal,CRX,"3.25 fold enrichment (6-mer frequency, TF over GST control)"
same,binding signal,ETV1,"1.29 fold enrichment (6-mer frequency, TF over GST control)"
